Experimental findings from the supplement of paper PMC9262897, “Low-cost anti-mycobacterial drug discovery using engineered E. coli” (Nature Communications, 2022) are described below.

± gives the standard deviation of the averaged measurements.

Test in all cases: growth (OD600 after 10 h); higher = more growth (less inhibition)
Test [1] concerns E. coli TESEC Alr+ wild-type control. The following applies: compound 0.1 mM; raw OD600 reference: median of DMSO wells 0.241, cell-free background 0.041. As for the experimental part:
(§1)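 TESEC Mtb Alr E. coli, or the Alr+ wild-type control, in 384-well plates with Prestwick library compounds at 0.1 mM and 1% DMSO, across arabinose induction levels of 1E3 to 1E7 nM. Growth is read as OD600 after 10 h at 37 °C in triplicate biological replicates.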

The subject of test [2] is E. coli TESEC Mtb Alr. The following applies: compound 0.1 mM. The procedure:
as §1

In a further test the test system is E. coli TESEC Mtb Asd. The following applies: compound 0.1 mM. As for the experimental part:
(§2)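 TESEC E. coli strains in which the native enzyme is deleted and replaced by arabinose-inducible Mtb Asd, DapB, CysH or TrpD, each grown in its selective medium. Strains were screened against the Prestwick library at 0.1 mM and 1% DMSO in 384-well format at low and high arabinose induction. Growth is read as OD600 after 10 h in triplicate.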

In another test the test system is E. coli TESEC Mtb DapB. The following applies: compound 0.1 mM. The procedure: as §2
Test [3] deals with E. coli TESEC Alr+ wild-type control. The following applies: compound 0.1 mM; raw OD600 reference: median of DMSO wells 0.49, cell-free background 0.052. As for the experimental part: (§3)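 TESEC Mtb Alr E. coli (ΔaraC ΔtolC ΔentC Δalr ΔdadX, arabinose-inducible Mtb Alr) or the Alr+ wild-type control strain, grown in defined M9-fructose medium without D-alanine in 96-well plates with Prestwick library compounds at 0.1 mM and 1% DMSO. Low Alr induction is 0.1 µM arabinose and high induction is 10 mM arabinose.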

The subject of test [4] is E. coli TESEC Mtb Alr. The following applies: compound 0.1 mM. The procedure: as §3
This is another data set of the same source.

[5] abbreviates: arabinose 1000 nM, raw OD600 reference: median of DMSO wells 0.294, cell-free background 0.041.
Setting [6] is: arabinose 10000 nM, raw OD600 reference: median of DMSO wells 0.264, cell-free background 0.041.
The mark [7] stands for this setting: arabinose 100000 nM, raw OD600 reference: median of DMSO wells 0.201, cell-free background 0.041.
The mark [8] stands for this setting: arabinose 1000000 nM, raw OD600 reference: median of DMSO wells 0.193, cell-free background 0.041.
Where [9] appears, read: arabinose 10000000 nM, raw OD600 reference: median of DMSO wells 0.146, cell-free background 0.041.
The mark [10] stands for this setting: arabinose induction (level): High, raw OD600 reference: median of DMSO wells 0.331, cell-free background 0.041.
[11] abbreviates: arabinose induction (level): Low, raw OD600 reference: median of DMSO wells 0.417, cell-free background 0.041.
Setting [12] is: arabinose induction (level): High, raw OD600 reference: median of DMSO wells […], cell-free background 0.041.
Setting [13] is: arabinose induction (level): Low, raw OD600 reference: median of DMSO wells 0.227, cell-free background 0.041.
Setting [14] is: arabinose 100 nM, raw OD600 reference: median of DMSO wells 0.413, cell-free background 0.052.
Setting [15] is: arabinose 10000000 nM, raw OD600 reference: median of DMSO wells […], cell-free background 0.052.

As for `Cc1cc(/C=C/c2ccc3cc(N(C)C)ccc3[n+]2C)c(C)n1-c1ccccc1` [Pyrvinium pamoate], the growth in test [1] was found to be 0.0976 ± 0.0031; in the test with E. coli TESEC Mtb Alr [2] (setting [5]), 0.0602 ± 0.0021; in the test on E. coli TESEC Mtb Alr [2] (setting [6]), 0.0614 ± 0.0072; with E. coli TESEC Mtb Alr [2] (setting [7]), 0.0747 ± 0.009; in the test on E. coli TESEC Mtb Alr [2] (setting [8]) it was 0.0511 ± 0.00066; in the test on E. coli TESEC Mtb Alr [2] (setting [9]) it was 0.0872 ± 0.0092. Moreover, the growth in the test with E. coli TESEC Mtb Asd (setting [10]) was determined as 0.071 ± 0.00096; with E. coli TESEC Mtb Asd (setting [11]) it was 0.0642 ± 0.0028; in the test on E. coli TESEC Mtb DapB (setting [12]), 0.0704 ± 0.0048; in the test with E. coli TESEC Mtb DapB (setting [13]), 0.0798 ± 0.011; in test [3] it was 0.141 ± 0.019; in the test on E. coli TESEC Mtb Alr [4] (setting [14]) it was 0.142 ± 0.013. For the same molecule, in the test on E. coli TESEC Mtb Alr [4] (setting [15]), the growth worked out at 0.162 ± 0.025.

As to `Nc1ccc(S(=O)(=O)Nc2ccccn2)cc1` [Sulfapyridine], the growth in test [1] was found to be 0.239 ± 0.0046; in the test with E. coli TESEC Mtb Alr [2] (setting [5]), 0.295 ± 0.018; in the test with E. coli TESEC Mtb Alr [2] (setting [6]) it was 0.261 ± 0.0053; with E. coli TESEC Mtb Alr [2] (setting [7]), 0.219 ± 0.0099; with E. coli TESEC Mtb Alr [2] (setting [8]), 0.174 ± 0.0063; in the test on E. coli TESEC Mtb Alr [2] (setting [9]), 0.141 ± 0.0049. Further, the growth in the test on E. coli TESEC Mtb Asd (setting [10]) is 0.354 ± 0.035; in the test with E. coli TESEC Mtb Asd (setting [11]), 0.412 ± 0.015; in the test with E. coli TESEC Mtb DapB (setting [12]) it was 0.188 ± 0.02; in the test with E. coli TESEC Mtb DapB (setting [13]) it was 0.215 ± 0.041; in test [3], 0.449 ± 0.0039; in the test on E. coli TESEC Mtb Alr [4] (setting [14]) it was 0.405 ± 0.013. In addition, the growth in the test on E. coli TESEC Mtb Alr [4] (setting [15]) was 0.325 ± 0.0082.

`O=C(Nc1ccc([N+](=O)[O-])cc1Cl)c1cc(Cl)ccc1O` [Niclosamide]: the growth in test [1] amounted to 0.0431 ± 0.00067; in the test with E. coli TESEC Mtb Alr [2] (setting [5]) it was 0.0406 ± 0.001; with E. coli TESEC Mtb Alr [2] (setting [6]) it was 0.0492 ± 0.0021; in the test with E. coli TESEC Mtb Alr [2] (setting [7]) it was 0.0408 ± 0.0001; in the test on E. coli TESEC Mtb Alr [2] (setting [8]), 0.03973 ± 0.00035; in the test on E. coli TESEC Mtb Alr [2] (setting [9]) it was 0.0404 ± 0.00042. Moreover, the growth in the test on E. coli TESEC Mtb Asd (setting [10]) is 0.0715 ± 0.017; in the test on E. coli TESEC Mtb Asd (setting [11]) it was 0.225 ± 0.037; with E. coli TESEC Mtb DapB (setting [12]), 0.174 ± 0.012; in the test with E. coli TESEC Mtb DapB (setting [13]), 0.193 ± 0.043; in test [3], 0.053 ± 0.003; in the test on E. coli TESEC Mtb Alr [4] (setting [14]), 0.0618 ± 0.0064. Moreover, the growth in the test on E. coli TESEC Mtb Alr [4] (setting [15]) was 0.0616 ± 0.00076.

Consider `CC(=O)Nc1c(I)c(NC(C)=O)c(I)c(C(=O)O)c1I` [Diatrizoic acid dihydrate], for which the growth in test [1] amounted to 0.234 ± 0.0051; in the test with E. coli TESEC Mtb Alr [2] (setting [5]), 0.285 ± 0.0023; with E. coli TESEC Mtb Alr [2] (setting [6]), 0.255 ± 0.0056; in the test on E. coli TESEC Mtb Alr [2] (setting [7]), 0.191 ± 0.017; in the test on E. coli TESEC Mtb Alr [2] (setting [8]), 0.213 ± 0.0043; with E. coli TESEC Mtb Alr [2] (setting [9]) it was 0.131 ± 0.01. In addition, the growth in the test on E. coli TESEC Mtb Asd (setting [10]) was 0.297 ± 0.043; in the test with E. coli TESEC Mtb Asd (setting [11]) it was 0.326 ± 0.053; in the test with E. coli TESEC Mtb DapB (setting [12]) it was 0.197 ± 0.013; with E. coli TESEC Mtb DapB (setting [13]), 0.235 ± 0.023; in test [3], 0.537 ± 0.08; with E. coli TESEC Mtb Alr [4] (setting [14]), 0.424 ± 0.011. In addition, in the test on E. coli TESEC Mtb Alr [4] (setting [15]), the growth came to 0.348 ± 0.0074.

For `CCN1CCC[C@H]1CNC(=O)c1c(O)c(Cl)cc(Cl)c1OC` [Raclopride], the growth was found to be 0.173 ± 0.014 in test [1]; 0.16 ± 0.01 in the test with E. coli TESEC Mtb Alr [2] (setting [5]); 0.148 ± 0.017 in the test on E. coli TESEC Mtb Alr [2] (setting [6]); 0.14 ± 0.014 with E. coli TESEC Mtb Alr [2] (setting [7]); 0.107 ± 0.0082 in the test with E. coli TESEC Mtb Alr [2] (setting [8]); 0.172 ± 0.0058 with E. coli TESEC Mtb Alr [2] (setting [9]). The growth in the test with E. coli TESEC Mtb Asd (setting [10]) came to 0.13 ± 0.013; in the test on E. coli TESEC Mtb Asd (setting [11]), 0.133 ± 0.014; in the test with E. coli TESEC Mtb DapB (setting [12]), 0.173 ± 0.013; with E. coli TESEC Mtb DapB (setting [13]), 0.166 ± 0.019; in test [3] it was 0.391 ± 0.075; in the test on E. coli TESEC Mtb Alr [4] (setting [14]), 0.395 ± 0.038. In the test with E. coli TESEC Mtb Alr [4] (setting [15]), this molecule had a growth of 0.175 ± 0.027.
